Results filed as inconclusive are left out. Calls of active or inactive are those of the source. Calls come from the whole dose curve; as a rule, active = well fitted curve in the direction sought with a large enough effect in the repeat runs; inconclusive = weak or mixed curves; inactive = no such curve, though single readings can be large; an effect the other way counts as inactive or inconclusive.
Legend:
[1] = A CellTox Green Cytotoxicity Assay to monitor cytotoxicity in HEK293 cells - 40 hour (AID 1224871); note: nearly all actives have a fitted effect of over 45% in size
How it was run: (§1)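 HEK293 cells premixed with CellTox Green dye were seeded at 600 cells/well and left 5 h at 37 C/5% CO2 before pin transfer of 23 nL compound in DMSO. Fluorescence from dye bound to dead-cell DNA was read during 40 h treatment.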

[2] = qHTS RealTime-Glo MT Cell Viability Assay in HEK293 cells - 16 hour (AID 1224872); note: top concentration of the series differs between compounds; nearly all actives have a fitted effect of over 50% in size
How it was run: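 Luminescence generated by NanoLuc from substrate produced by living HEK293 cells served as the viability signal. Each value reflects the reading at its stated time point during continuous 40 h compound exposure at 37 C.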

[3] = qHTS RealTime-Glo MT Cell Viability Assay in HepG2 cells - 8 hour (AID 1224873); note: nearly all actives have a fitted effect of over 55% in size
How it was run: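 HepG2 cells (600/well) mixed with RealTime-Glo MT reagent, settled 5 h at 37 C/5% CO2 before compound addition. Nonlytic NanoLuc luminescence from viable-cell prosubstrate reduction read repeatedly during 40 h treatment at 37 C.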

[4] = qHTS RealTime-Glo MT Cell Viability Assay in HEK293 cells - 40 hour (AID 1224874); settings: RealTime-Glo luminescence; max response: hits give low values; note: nearly all actives have a fitted effect of over 50% in size
How it was run: (§2)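 HEK293 cells mixed with RealTime-Glo reagents (NanoLuc plus cell-permeant prosubstrate) at 600 cells/well, preincubated 5 h at 37 C/5% CO2, then given 23 nL compound in DMSO. Nonlytic luminescence from viable cells was read at 0, 8, 16, 24, 32 and 40 h.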

[5] = A CellTox Green Cytotoxicity Assay to monitor cytotoxicity in HEK293 cells - 24 hour (AID 1224875); note: series mostly up to about 77 µM; nearly all actives have a fitted effect of over 45% in size
How it was run: as §1

[6] = A CellTox Green Cytotoxicity Assay to monitor cytotoxicity in HepG2 cells - 16 hour (AID 1224876); note: nearly all actives have a fitted effect of over 45% in size
How it was run: (§3)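 HepG2 cells were seeded together with the CellTox Green dye at 600 cells/well, left 5 h at 37 C/5% CO2, then given compounds in DMSO. Fluorescence from dye bound to dead-cell DNA was read repeatedly over 40 h of treatment at 37 C.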

[7] = qHTS RealTime-Glo MT Cell Viability Assay in HepG2 cells - 32 hour (AID 1224877); note: nearly all actives have a fitted effect of over 55% in size
How it was run: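 Tox21 10K library screened in qHTS format on HepG2 cells carrying RealTime-Glo reagents. Compounds were added after a 5 h preincubation, and the luminescent signal from continuous culture was measured repeatedly during 40 h treatment.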

[8] = A CellTox Green Cytotoxicity Assay to monitor cytotoxicity in HepG2 cells - 24 hour (AID 1224878); note: nearly all actives have a fitted effect of over 45% in size
How it was run: as §3

[9] = A CellTox Green Cytotoxicity Assay to monitor cytotoxicity in HepG2 cells - 40 hour (AID 1224879); note: nearly all actives have a fitted effect of over 40% in size
How it was run: as §3

[10] = qHTS RealTime-Glo MT Cell Viability Assay in HEK293 cells - 0 hour (AID 1224880)
How it was run: as §2
% is set by controls: 0 for no effect and ±100 for the full control effect.

C#CC(C)(C)O
inactive: Potency [1] | Potency [2] | outcome [3] | max response [4] 6.71% | Potency [5] | Potency [6] | Potency [7] | Potency [8] | Potency [9] | outcome [10]

CN(C)CCc1c[nH]c2cccc(OP(=O)(O)O)c12
inactive: Potency [1] | Potency [2] | outcome [3] | max response [4] -0.389% | Potency [5] | Potency [6] | Potency [7] | Potency [8] | outcome [10]

CC(C)(N)Cc1ccccc1Cl
inactive: Potency [1] | Potency [2] | outcome [3] | max response [4] 1.76% | Potency [5] | Potency [6] | Potency [7] | Potency [8] | Potency [9] | outcome [10]

CCNP(=S)(OC)O/C(C)=C/C(=O)OC(C)C (centres undefined)
inactive: Potency [1] | Potency [2] | outcome [3] | max response [4] -13.5% | Potency [5] | Potency [6] | Potency [7] | Potency [8] | Potency [9] | outcome [10]

CC[C@@H](CO)NC(=O)[C@@H]1C=C2c3cccc4c3c(cn4C)C[C@H]2N(C)C1
inactive: Potency [1] | Potency [2] | outcome [3] | max response [4] -3.36% | Potency [5] | Potency [6] | Potency [8] | Potency [9] | outcome [10]

CC(O)CCl (centres undefined)
inactive: Potency [1] | Potency [2] | outcome [3] | max response [4] 1.35% | Potency [5] | Potency [6] | Potency [7] | Potency [8] | Potency [9] | outcome [10]

CC(C)N(Cc1ccccc1)C(=O)C(C)(C)C
inactive: Potency [1] | Potency [2] | outcome [3] | max response [4] -9.28% | Potency [5] | Potency [6] | Potency [7] | outcome [10]

COC(=O)c1ccc(CBr)cc1
inactive: Potency [1] | Potency [2] | outcome [3] | max response [4] 3.15% | Potency [5] | Potency [6] | Potency [7] | Potency [8] | Potency [9] | outcome [10]

C[C@]12C=CC(=O)C=C1CC[C@@H]1[C@@H]2CC[C@@]2(C)[C@H]1CC[C@]2(C)O
inactive: Potency [1] | Potency [2] | outcome [3] | max response [4] -19.7% | Potency [5] | Potency [6] | Potency [7] | Potency [8] | outcome [10]

ClCOCCl
inactive: Potency [1] | Potency [2] | outcome [3] | max response [4] 12.2% | Potency [5] | Potency [6] | Potency [8] | Potency [9] | outcome [10]

CC[C@@H](CO)NC(=O)[C@@H]1C=C2c3cccc4[nH]cc(c34)C[C@H]2N(C)C1
inactive: Potency [1] | Potency [2] | outcome [3] | max response [4] 1.11% | Potency [5] | Potency [6] | Potency [7] | Potency [8] | Potency [9] | outcome [10]

CC(C)C(C)(N)C#N (centres undefined)
inactive: Potency [1] | Potency [2] | outcome [3] | max response [4] -5.83% | Potency [5] | Potency [6] | Potency [7] | Potency [8] | Potency [9] | outcome [10]

CCN[C@@H](C)Cc1cccc(C(F)(F)F)c1
inactive: Potency [1] | Potency [2] | outcome [3] | max response [4] 2.94% | Potency [5] | Potency [6] | Potency [7] | Potency [8] | Potency [9] | outcome [10]

O=C/C=C/c1ccco1
inactive: Potency [1] | Potency [2] | outcome [3] | max response [4] 3.04% | Potency [5] | Potency [6] | Potency [8] | Potency [9] | outcome [10]

C=C(Cl)CSC(=S)N(CC)CC
inactive: Potency [1] | Potency [2] | outcome [3] | max response [4] -15% | Potency [5] | Potency [6] | Potency [7] | Potency [8] | Potency [9] | outcome [10]

COC[C@@H](NC(C)=O)C(=O)NCc1ccccc1
inactive: Potency [1] | Potency [2] | outcome [3] | max response [4] 5.22% | Potency [5] | Potency [6] | Potency [7] | Potency [8] | Potency [9] | outcome [10]

CC(C)(N)Cc1ccc(Cl)cc1
inactive: Potency [1] | Potency [2] | outcome [3] | max response [4] 6.61% | Potency [5] | Potency [6] | Potency [7] | Potency [8] | Potency [9] | outcome [10]

O=C(CCl)NCO
inactive: Potency [1] | Potency [2] | outcome [3] | max response [4] 1.67% | Potency [5] | Potency [6] | Potency [7] | Potency [8] | Potency [9] | outcome [10]

O=C1CC(=O)NC(=O)N1
inactive: Potency [1] | Potency [2] | outcome [3] | max response [4] 12.1% | Potency [5] | Potency [6] | Potency [8] | Potency [9] | outcome [10]

CCCOC(=O)c1cncn1C(C)c1ccccc1 (centres undefined)
inactive: Potency [1] | Potency [2] | outcome [3] | max response [4] -0.62% | Potency [5] | Potency [6] | Potency [8] | Potency [9] | outcome [10]

CCNc1nc(Cl)nc(NC(C)(C)C)n1
inactive: Potency [1] | Potency [2] | outcome [3] | max response [4] -11% | Potency [5] | Potency [6] | Potency [7] | Potency [8] | Potency [9] | outcome [10]

CCC(=O)OC1(c2ccccc2)CCN(C)CC1
inactive: Potency [1] | Potency [2] | outcome [3] | max response [4] -7.76% | Potency [5] | Potency [6] | Potency [7] | Potency [8] | Potency [9] | outcome [10]

Cc1cccc2sc3nncn3c12
inactive: Potency [1] | Potency [2] | outcome [3] | max response [4] 22% | Potency [5] | Potency [6] | Potency [7] | Potency [9] | outcome [10]

C=CCN1CC[C@]23CCCC[C@H]2[C@H]1Cc1ccc(O)cc13
inactive: Potency [1] | Potency [2] | outcome [3] | max response [4] 1.5% | Potency [5] | Potency [6] | Potency [7] | Potency [8] | Potency [9] | outcome [10]

[O-][Br+2]([O-])O
inactive: Potency [1] | Potency [2] | outcome [3] | max response [4] 3% | Potency [5] | Potency [6] | Potency [8] | Potency [9] | outcome [10]

Reference: PubChem BioAssay (Tox21)
